Experiment [1] addresses Glutathione peroxidase 1 (Homo sapiens) (UniProt P07203). In words: Primary qHTS Assay for Inhibitors of Recombinant Selenoprotein Glutathione Peroxidase 1 (GPX1) (AID 1845191). Note: nearly all actives have a fitted effect of over 65% in size. In short, it runs like this:
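GR-coupled readout: NADPH consumption tracked by fluorescence, ex 340/em 450 nm, at t=0 and after 15 min at RT. Final mix 10 nM GPX1, 1 mM GSH, 0.5 mM CHP, 0.5 mM NADPH, 100 nM GR, 0.01% BSA, following 30 min enzyme–compound preincubation.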
For orientation: In qHTS, concentration-response curves come from the screen itself.

The target of experiment [2] is Phospholipid hydroperoxide glutathione peroxidase GPX4 (Homo sapiens) (UniProt P36969). In words: Primary qHTS Assay for Inhibitors of Recombinant Selenoprotein Glutathione Peroxidase 4 (GPX4) (AID 1845192). Note: nearly all actives have a fitted effect of over 65% in size. The method, boiled down: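 Steps: GPX4 plus compound, 30 min RT; add GR/GSH/NADPH master mix; start with cumene hydroperoxide; read 340/450 nm fluorescence at 0 and 15 min. Finals were 200 nM GPX4, 1 mM GSH, 0.5 mM CHP, 0.5 mM NADPH, 100 nM GR.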

Experiment [3] addresses Luciferin 4-monooxygenase (Photinus pyralis) (UniProt P08659). In words: Primary firefly luciferase (FLuc) qHTS assay for identification of artifact compounds. (AID 1845220). Note: nearly all actives have a fitted effect of over 60% in size. The method, boiled down:
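D-luciferin and ATP (10 uM each, final) in Tris acetate buffer pH 7.6 were incubated with compounds for 15 min at room temperature. The reaction was started with 10 nM Photinus pyralis luciferase and luminescence read after 5 min. Percent inhibition was fitted to a 4-parameter Hill equation.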

Experiment [4] is described as follows: Primary fluorescence-based thiol-reactive (MSTI) qHTS assay for identification of artifact compounds. (AID 1845221). Note: nearly all actives have a fitted effect of over 65% in size. Note: potency is the fitted concentration of half-maximal effect. The method, boiled down:
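Thiol-reactive compounds detected by quenching of 4 uM MSTI fluorescence (525/598 nm) after 1 h room-temperature dark incubation in PBS pH 7.4, 2% DMSO. qHTS titration; percent inhibition Hill-fitted against Acetyl-MSTI/MSTI controls.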

Experiment [5] has as its system Nanoluciferase (engineered Oplophorus gracilirostris luciferase). In words: Primary Nanoluciferase (NLuc) qHTS assay for identification of artifact compounds. (AID 1845222). Note: series mostly up to about 54 µM. The method, boiled down: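 Diluted conditioned medium from NLuc-expressing S16 cells treated with compounds for 15 min at room temperature, then Nano-Glo substrate added; luminescence read after 5 min. Percent inhibition versus no-enzyme and DMSO controls fitted to 4-parameter Hill equation.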

Inconclusive results are not listed. Active and inactive are the calls of the source. Calls come from the whole dose curve; as a rule, active = well fitted curve in the direction sought with a large enough effect; inconclusive = small, poorly fitted or top-dose-only effect, or another doubt; inactive = no such curve, though single readings can be large; an effect the other way counts as inactive or inconclusive.

Glutathione peroxidase 1 (Homo sapiens), sequence (P07203 whole entry, looked up): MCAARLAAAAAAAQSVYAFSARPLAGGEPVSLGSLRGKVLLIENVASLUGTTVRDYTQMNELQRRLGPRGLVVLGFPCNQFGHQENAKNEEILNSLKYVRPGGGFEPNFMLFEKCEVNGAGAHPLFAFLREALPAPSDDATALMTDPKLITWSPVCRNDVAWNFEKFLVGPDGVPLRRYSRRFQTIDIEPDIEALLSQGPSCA
Phospholipid hydroperoxide glutathione peroxidase GPX4 (Homo sapiens), sequence (P36969 whole entry, looked up): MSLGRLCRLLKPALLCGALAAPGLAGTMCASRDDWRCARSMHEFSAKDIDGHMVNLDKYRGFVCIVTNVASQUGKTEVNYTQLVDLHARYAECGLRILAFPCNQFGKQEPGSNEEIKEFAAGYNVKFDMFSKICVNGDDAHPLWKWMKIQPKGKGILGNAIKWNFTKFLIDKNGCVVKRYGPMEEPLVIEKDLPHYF

Turning to `CNC[C@@H]1CC[C@@H](N)[C@@H](O[C@H]2[C@H](O)[C@@H](O[C@H]3OC[C@](C)(O)[C@H](NC)[C@H]3O)[C@H](N)C[C@@H]2N)O1`, the Potency result in experiment [1] and in experiment [2] was “inactive” each time.
For `C[C@H](Nc1ncnc2nc[nH]c12)c1cc2cccc(Cl)c2c(=O)n1-c1ccccc1`, the Potency result in experiment [1], in experiment [2], in experiment [3] and in experiment [4] was “inactive” in each case.
Consider `CC1(C)CCCC2(C)C1C(OC(=O)/C=C/C=C/C=O)C=C1COC(=O)C12O` (stereo not drawn), for which the Potency entry in experiment [1], in experiment [2], in experiment [3] and in experiment [4] was “inactive” in each case.
Consider `COc1ccc2[nH]c(=O)c3c(c2c1)OC(C)(C)C=C3`, for which the Potency entry in experiment [1], in experiment [2], in experiment [3], in experiment [4] and in experiment [5] was “inactive” in each case.
As for `C=CC(C)(C)c1[nH]c2ccccc2c1C[C@@H]1NC(=O)[C@H](C)NC1=O`, the Potency entry in experiment [1], in experiment [2] and in experiment [3] was “inactive” in each case. Also, in experiment [4], the Potency was 5.85 µM (active).
`CC(C)c1ccccc1OC(=O)NCCc1ccc2ccccc2c1`: the Potency entry in experiment [1], in experiment [2], in experiment [3] and in experiment [4] was “inactive” each time.

Values taken from PubChem BioAssay (NCATS).
